Compound activity from PubChem BioAssay.
Compounds with a hit are over-represented: about 5.1% of the library has one in this group of screens.
Tau ThT inhib: blocks human tau fibril formation measured by thioflavin T; hit rate 2.1% among 270,000; P10636; recombinant tau K18 P301L, heparin-induced fibrillization, ThT fluorescence; Potency, µM (series often up to 57.4 µM), most hits filed as inhibitors; further: nearly all actives have a fitted effect of over 55% in size
Target sequence (P10636 561-689 P618L limits assumed): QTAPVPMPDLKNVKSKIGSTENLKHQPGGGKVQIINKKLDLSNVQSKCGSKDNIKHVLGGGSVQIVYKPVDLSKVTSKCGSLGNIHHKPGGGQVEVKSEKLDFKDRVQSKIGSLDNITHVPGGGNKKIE
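Using a mix of unlabeled (15 uM) and Alexa 594-labeled (0.24 uM) tau K18 P301L, heparin-triggered fibrillization over 6 hr at 37 C was scored by ThT fluorescence.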
NPSR antag: neuropeptide S receptor (human) antagonism, cAMP | AID 1461 | CHO-NPSR cells, cAMP TR-FRET, antagonist mode | Potency, µM (top dose mostly 38.3 µM), usual class: inhibitors | hit rate 1% among 220,000; further: nearly all actives have a fitted effect of over 50% in size
Target sequence (Q6W5P4 whole entry, looked up): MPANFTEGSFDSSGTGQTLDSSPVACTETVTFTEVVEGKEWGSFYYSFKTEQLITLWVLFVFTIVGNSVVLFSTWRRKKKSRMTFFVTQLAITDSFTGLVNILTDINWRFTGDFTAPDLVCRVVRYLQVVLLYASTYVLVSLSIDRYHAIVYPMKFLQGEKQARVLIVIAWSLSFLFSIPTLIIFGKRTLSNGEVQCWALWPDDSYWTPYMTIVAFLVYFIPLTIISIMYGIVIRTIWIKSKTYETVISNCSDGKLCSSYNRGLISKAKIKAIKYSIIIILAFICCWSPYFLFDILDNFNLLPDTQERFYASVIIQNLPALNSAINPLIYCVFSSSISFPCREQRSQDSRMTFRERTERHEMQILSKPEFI
PNC inhibitor: inhibitors of perinucleolar compartment assembly; PC3M PTB-GFP, PNC prevalence imaging, 16 h; hits give low values; activity change (PNC), negative = inhibition, % at 10 µM; hit rate 3.1% among 140,000;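 active means readout at or below -70, meaning at least 70% loss of cells showing the perinucleolar compartment, a nuclear body marking cancer cells; inconclusive means readout between -30 and a set limit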
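PC3M cells stably expressing PTB-GFP, 750–1000 cells/well, treated 16 h at 37 °C with compound (23 nl of library stock), in duplicate. After paraformaldehyde fixation and Hoechst stain, imaged at 20x; PNC prevalence scored by image analysis.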
Tau fluor cs: counter-screen for tau fibril formation inhibitors; tau K18 P301L Alexa594 fluorescence, heparin fibrillization; Potency, µM (highest dose often 57.7 µM); hit rate 0.93% among 280,000; AID 1463; further: nearly all actives have a fitted effect of over 55% in size
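Human tau K18 P301L (15 uM unlabeled, 0.24 uM Alexa 594-labeled) in 100 mM sodium acetate pH 7 with 20 uM heparin, 6 hr at 37 C. ThT 30 uM added, 1 hr ambient; Alexa 594 FP and total fluorescence read at 555/632 nm.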
KDM4E inh: blocks human JMJD2E demethylase activity; JMJD2E catalytic domain, FDH-coupled NADH fluorescence (FDH is formaldehyde dehydrogenase); AID 2147; B2RXH2; hit rate 1.6% among 230,000; Potency, µM (top dose mostly 57.1 µM), actives largely listed as inhibitors; active means well fitted inhibition curve with a large enough effect, not every such curve was filed as active; inconclusive means small, poorly fitted or top-dose-only effect, or another doubt; inactive means no such curve, though single readings can be large or run the other way; further: nearly all actives have a fitted effect of over 50% in size
Tau fibril FP: blocks human tau fibril formation measured by polarization; Potency, µM (doses to about 57.7 µM), hits mostly inhibitors; hit rate 0.39% among 280,000; K18 P301L tau heparin fibrillization, Alexa594 FP, 6 h; further: nearly all actives have a fitted effect of over 55% in size
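Human tau K18 […] P301L fragment, 15 uM unlabeled plus 0.24 uM Alexa 594-labeled tau (final), with compound and 20 uM heparin in 100 mM sodium acetate pH 7; 6 hr at 37 C, then Alexa 594 FP read.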
Large screens that a line does not name were inactive; [ ] = another dose, or the depositor's remark. Unless noted, the call rests on the fitted dose curve; in most records, active means well fitted curve in the direction sought with a large enough effect; inconclusive means small, poorly fitted or top-dose-only effect, or another doubt; inactive means no such curve, though single readings can be large; an effect the other way counts as inactive or inconclusive.

C=C(C)CC1(NC(C)c2ccccc2)CCCCC1 (stereo unspecified)	PNC inhibitor -109
CC(C)CCNC(=O)CCn1c(=O)c2cccn2c2cccnc21	none (no result: NPSR antag, PNC inhibitor, KDM4E inh)
O=C(COc1ncnc2scc(-c3ccc(F)cc3)c12)NCc1ccco1	Tau ThT inhib inconclusive, KDM4E inh inconclusive
O=C(Oc1ccccc1C(=O)Nc1ccccc1)c1ccc(Br)c([N+](=O)[O-])c1	Tau ThT inhib 10µM, Tau fluor cs inconclusive, Tau fibril FP inconclusive
Cc1cc(C)c2c(c1)/C(=C/C(=O)c1ccc(Br)s1)C(=O)N2	Tau ThT inhib 28µM, Tau fluor cs 20µM[quencher]
CCOc1ccc(C2CC(c3ccccc3C)n3nc(N)nc3N2)cc1 (stereo unspecified)	none
O=C(CNC(=O)c1ccccc1)NC1(C(=O)NC2CCCC2)CCCCC1	Tau fluor cs 2.82µM[quencher], Tau fibril FP inconclusive
O=S(=O)(NCCNS(=O)(=O)c1cccs1)c1cccs1	none
COc1ccc(/C=N/Nc2ccccn2)cc1OC	Tau ThT inhib inconclusive, Tau fluor cs inconclusive (no result: PNC inhibitor)
O=C(Nc1cc(F)cc(F)c1)c1ccc(NCCc2ccccc2)c([N+](=O)[O-])c1	none
Oc1ccc(/C=N/Nc2nc(N3CCCCCC3)nc(N3CCCCCC3)n2)c(O)c1	Tau ThT inhib inconclusive, NPSR antag inconclusive, Tau fluor cs 10µM[quencher] (no result: PNC inhibitor)
COc1cc(/C=C2\COC/C(=C\c3cc(OC)c(OC)c(OC)c3)C2=O)cc(OC)c1OC	Tau ThT inhib 8.9µM, NPSR antag inconclusive, Tau fibril FP inconclusive (no result: PNC inhibitor)
C=CC1=C(C)/C(=C/c2[nH]c(Cc3[nH]c(/C=C4\NC(=O)C(C)=C4C=C)c(C)c3CCC(=O)O)c(CCC(=O)O)c2C)NC1=O	Tau ThT inhib 10µM, Tau fluor cs inconclusive, KDM4E inh inconclusive, Tau fibril FP inconclusive (no result: NPSR antag, PNC inhibitor)
CCOC(=O)COc1ccccc1/C=C\[N+](=O)[O-]	Tau ThT inhib inconclusive, NPSR antag 7.9µM, PNC inhibitor inconclusive, Tau fibril FP inconclusive
CCc1cccc(NC(=O)CN2c3ccccc3S(=O)(=O)c3ccccc32)c1	Tau fluor cs inconclusive (no result: NPSR antag, PNC inhibitor, KDM4E inh)
O=C(COC(=O)/C=C/c1cccs1)NC(c1ccccc1)c1ccccc1	PNC inhibitor -119
Cc1ccccc1Cn1nc(C)c(NC(=O)/C=C/c2cnn(C)c2)c1C	PNC inhibitor -114
CCC(C(=O)Nc1nnc2n1CCS2)c1ccccc1 (stereo unspecified)	none (no result: NPSR antag, PNC inhibitor, KDM4E inh)
CCC1CCCCN1Cc1cn2c(-c3ccc(Br)cc3)nnc2s1 (stereo unspecified)	none (no result: NPSR antag, PNC inhibitor, KDM4E inh)
CCc1cc(C(=O)N/N=C/c2c(C)[nH]c3ccccc23)cs1	Tau ThT inhib inconclusive, Tau fluor cs inconclusive, KDM4E inh inconclusive
S=C(Nc1ccc2nc(-c3ccccn3)c(-c3ccccn3)nc2c1)N1CCOCC1	Tau ThT inhib 13µM, Tau fluor cs inconclusive, KDM4E inh inconclusive, Tau fibril FP inconclusive (no result: PNC inhibitor)
CCCCCCCN1C2=NCCN2c2ccccc21	none (no result: PNC inhibitor)
Nc1nnc(CC(=O)N/N=C/c2ccc(-c3ccccc3)o2)s1	Tau ThT inhib inconclusive, PNC inhibitor inconclusive, KDM4E inh inconclusive
Cc1cc(C)cc(NC(=O)Nc2cc(S(=O)(=O)N(C)C)ccc2C)c1	NPSR antag inconclusive, Tau fluor cs 16µM[quencher], Tau fibril FP inconclusive (no result: PNC inhibitor)
Cc1ccccc1-n1c(SCC(=O)N2CCN(c3ccccc3)CC2)nnc1-c1ccncc1	none
CCCCN1C(=O)/C(=C/C=C2\N(C)c3ccccc3C2(C)C)SC1=S	Tau ThT inhib 6.31µM, Tau fibril FP inconclusive
N#Cc1nc(COc2ccccc2Cl)oc1N1CCCC1	none (no result: PNC inhibitor)
CCn1c(C(=O)Nc2c(C)cccc2C)cc2sc(Cl)cc21	none (no result: NPSR antag, PNC inhibitor, KDM4E inh)
COc1ccc2nc(S(=O)Cc3ncc(C)c(OC)c3C)[nH]c2c1 (stereo unspecified)	Tau ThT inhib 32µM, KDM4E inh 25µM, Tau fibril FP inconclusive
Cc1ccc(Nc2nc(-c3sc(NC(=O)c4ccc([N+](=O)[O-])cc4)nc3C)cs2)cc1	Tau ThT inhib 3.2µM, Tau fluor cs inconclusive
CCOc1ccc(NC(=O)C2CCCN(S(=O)(=O)c3c(C)noc3/C=C/N(C)C)C2)cc1 (stereo unspecified)	Tau ThT inhib inconclusive, Tau fluor cs inconclusive (no result: NPSR antag, PNC inhibitor, KDM4E inh)
